# How the values were obtained:
# TIE2 = test system: T1, TIE2
# T1 construct: gene TEK
# TRKA = test system: T2, TRKA
# T2 construct: gene NTRK1
# [1] = test system: TYK2(JH1domain-catalytic)
# [2] = test system: TYK2(JH2domain-pseudokinase)
# VEGFR2 = test system: T3, VEGFR2
# T3 construct: gene KDR
# 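Also: kd values determined as follow-up on hits from a single-replicate KINOMEscan panel screen.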
smiles,measurement,setting,value
Cl.Cl.Cl.N#Cc1ccc(CCNc2nccc(-c3cccc(CN4CCNCC4)c3)n2)cc1 [GSK2137462],Kd,STK33,3.9 µM
same,Kd,WEE1,> 10 µM
same,Kd,WNK4,> 10 µM
CS(=O)(=O)Cc1ccc(Nc2nccc(-c3c(-c4cccc(NC(=O)C5CCCCC5)c4)nn4ncccc34)n2)cc1 [GSK350559],Kd,STK36,0.067 µM
CNCc1ccc2nc(NC(=O)c3ccc(C(C)(C)C)cc3)cn2c1,Kd,TAOK1,> 10 µM
same,Kd,TAOK3,> 10 µM
COc1cccc(CNC(=O)NC2CCN(c3ccnc(Nc4ccc(F)cc4)n3)C2)c1 (centres unmarked) [GSK1379723],Kd,TESK1,9.8 µM
same,Kd,TXK,> 10 µM
Cn1cncc1C(=O)NC1CCN(c2ccnc(Nc3ccc(F)cc3)n2)C1 (centres unmarked) [GSK1379717],Kd,TESK1,> 10 µM
same,Kd,TXK,> 10 µM
COc1ccc2cc(-c3nc(-c4ccccc4C(C)C)[nH]c3-c3ccncc3)ccc2c1 [SB-660566],Kd,TGFBR1,0.77 µM
same,Kd,TIE2,0.16 µM
Cc1nccc(-c2c(-c3ccc(F)cc3)ncn2CCCN2CCOCC2)n1.Cl [SB-282975],Kd,TIE2,> 10 µM
Nc1nccc(-c2c(-c3ccc(F)cc3)ncn2C2CCN(Cc3ccccc3)CC2)n1 [SB-219980],Kd,TNIK,4.1 µM
NS(=O)(=O)c1cccc(N/C=C2\C(=O)Nc3ccc(S(=O)(=O)Cc4c(Cl)cccc4Cl)cc32)c1 [GSK398099],Kd,TNIK,0.33 µM
O=C(Nc1n[nH]c2nc(-c3cccs3)c(Br)cc12)C1CC1 [SB-735297],Kd,TNNI3K,> 10 µM
COC(=O)C(Cc1ccccc1)NC(=O)NC1CCN(c2ccnc(Nc3ccc(F)cc3)n2)C1 (centres unmarked) [GSK1379714],Kd,TRKA,1.5 µM
O=C(Nc1n[nH]c2cc(-c3ccsc3)ccc12)C1CC1 [SB-732932],Kd,TRKA,3.1 µM
CC(=O)c1c(C)c2cnc(Nc3ccc(N4CCNCC4)cn3)nc2n(C2CCCC2)c1=O,Kd,TTK,0.0092 µM
O=C1NC(=O)C(c2ccc(Cl)cc2)=C1Nc1ccc(O)cc1 [SB-340867],Kd,TTK,5.5 µM
Cn1cncc1-c1cc2c(Nc3ccc(OCc4ccccc4)cc3)ncnc2cn1 [GW281179],Kd,[1],> 10 µM
CN1c2ccc(-c3ccc(C(N)=O)cc3)cc2-c2[nH]ncc2S1(=O)=O,Kd,[2],0.93 µM
Cn1cnc2c(N)ncnc21 [SKF-97623],Kd,VEGFR2,> 10 µM
same,Kd,VRK2,> 10 µM
O=C1NC(=O)C(c2ccc(Cl)cc2)=C1Nc1cccc(Cl)c1 [SB-317651],Kd,VRK2,> 10 µM
CNc1cc(-c2ccc3c(N)n[nH]c3c2)nc(N)n1 [GSK2224810],Kd,WNK4,> 10 µM
